# The list is not random: actives were taken first. Their share in the collection is about 2.8%.
# HEK293 viab – GF-AFC viability counterscreen for inhibitors of alpha-synuclein gene (SNCA) expression; HEK-293-SNCA-luc viability, GF-AFC fluorescence, 24 h; Potency, µM (top dose mostly 57.1 µM), without a hit: at the top dose activity change, negative = cytotoxicity, usual class: cytotoxic; 150,000 compounds, 0.12% hits;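 further: potency means the concentration at half of the fitted maximal effect; 0% = DMSO-treated cells and -100% = medium-only wells without cells; nearly all actives have a fitted effect of over 30% in size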
#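 HEK-293-SNCA-luc cells (1500/well) plated 24 h, then exposed 24 h to a dilution series; GF-AFC added 30 min at 37C, fluorescence 405/540 nm; normalised to medium-only and DMSO wells, Hill fit.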
# SNCA expr inhib – Primary qHTS assay for inhibitors of alpha-synuclein gene (SNCA) expression; 140,000 compounds, 0.17% hits; Potency, µM (titrated, usually from 57.2 µM), for inactives: top-dose activity change, negative = inhibition, usual class: inhibitors; HEK-293 SNCA-luciferase knock-in, luminescence, 24 h; AID 1671194, 2021;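 further: potency means the concentration at half of the fitted maximal effect; plate controls were DMSO cells for no effect and cell-free wells for full effect; nearly all actives have a fitted effect of over 45% in size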
# KDM5B inh – Primary screen for KDM5B Histone Demethylases FDH-coupled qHTS; Lysine-specific demethylase 5B (Homo sapiens), Q9UGL1; KDM5B demethylase, FDH-coupled NADH fluorescence (FDH is formaldehyde dehydrogenase); Potency, µM (highest dose often 57.7 µM), hits mostly inhibitors; 220,000 compounds, 2.6% hits; AID 1347165, 2019; further: potency means the concentration at half of the fitted maximal effect; 0% is about no effect; nearly all actives have a fitted effect of over 70% in size
#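 qHTS format, multiple compound concentrations. Buffer 50 mM HEPES pH 7.5/0.01% Tween-20; 200 nM KDM5BΔAP final; 10 min compound preincubation; substrate-mix levels 12.5 µM peptide, 25 µM α-KG, 0.25 mM NAD⁺; 30 min RT; ΔRFU.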
# IP6K1 inhibitor – Primary qHTS assay for small molecule inhibitors of Inositol hexaphosphate kinase 1 (IP6K1) | Inositol hexakisphosphate kinase 1 (Homo sapiens), Q92551 | IP6K1 kinase, ADP-Glo luminescence, 2 h; hits give low values | activity change, % (series mostly up to about 58 µM) | 140,000 compounds, 0.81% hits | AID 1645851, 2021; in the data active means activity change below about -25%; further: on the % scale 0 is the no-effect control and ±100 the full control effect
# Target sequence (Q92551 whole entry, looked up): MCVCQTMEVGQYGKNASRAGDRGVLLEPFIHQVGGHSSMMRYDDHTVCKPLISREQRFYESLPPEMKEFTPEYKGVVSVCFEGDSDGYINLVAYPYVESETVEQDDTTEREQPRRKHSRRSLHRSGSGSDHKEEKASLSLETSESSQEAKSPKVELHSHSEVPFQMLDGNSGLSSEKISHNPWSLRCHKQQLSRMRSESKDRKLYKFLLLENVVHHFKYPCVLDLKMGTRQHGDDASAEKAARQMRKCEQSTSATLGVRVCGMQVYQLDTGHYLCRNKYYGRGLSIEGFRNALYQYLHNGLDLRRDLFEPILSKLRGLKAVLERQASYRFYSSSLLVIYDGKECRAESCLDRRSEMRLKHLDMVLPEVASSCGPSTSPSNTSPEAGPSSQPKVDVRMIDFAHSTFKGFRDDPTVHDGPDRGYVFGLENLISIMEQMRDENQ
#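 ADP-Glo luminescence measures ADP made by human IP6K1 during a 2 h RT reaction with ATP/IP6 (mix at 1.3 mM/130 uM); top library doses 57.5 and 19.1 uM final.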
# An asterisk follows results filed as active; i = inactive; ? = inconclusive; . = not tested or not shown; [ ] = another dose, or the depositor's remark. Unless noted, the call rests on the fitted dose curve; in most records, active means well fitted curve in the direction sought with a large enough effect; inconclusive means small, poorly fitted or top-dose-only effect, or another doubt; inactive means no such curve, though single readings can be large; an effect the other way counts as inactive or inconclusive.
SMILES,HEK293 viab,SNCA expr inhib,KDM5B inh,IP6K1 inhibitor
COc1ccc(NC(=O)N2CCc3c(C(=O)NCCCN(C)C)cccc32)cc1,4.2%,?,i,-7.1
CCCOc1ccc(-c2nc(C#N)c(NCCCN(C)C)o2)cc1,.,.,i,.
COc1ccc(/C(O)=C2\C(=O)C(=O)N(Cc3cccnc3)C2c2ccccc2F)cc1 (configuration not stated),.,.,i,.
CC1CCC2(CC1)NC(=O)N(CC(=O)N1CCCCC1)C2=O (configuration not stated),4.9%,8.7%,i,3.7
CN1Cc2cccn2CC1CNC(=O)Nc1ccccc1 (configuration not stated),7.2%,9.0%,i,13.4
CC(C)c1noc(-c2cccn3c(CNC(=O)c4cc5ccccc5[nH]4)nnc23)n1,-11.2%,76.6%,?,6.5
N#Cc1nc(-c2ccc(S(=O)(=O)N3CCCCC3)cc2)oc1NCCCn1ccnc1,.,.,i,.
CCC(C(=O)NCc1nnc2ccc(-c3ccc(OC)cc3)nn12)c1ccccc1 (configuration not stated),1.5%,14.6%,25.1µM*,10.0
COc1cc(F)ccc1-c1cc2c(nc1OC)nc(CC1CC1)n2C,-14.8%[87.6 µM],5.6%[87.6 µM],35.5µM*,16.4
Cc1cccc(C)c1-c1nc(C(=O)NCc2cccnc2)n2ccccc12,0.0%,15.3%,25.1µM*,37.3
Cc1noc(-c2cn(C3CCCN(C(=O)c4cccc5[nH]ccc45)C3)nn2)n1 (configuration not stated),-2.3%,85.7%,20µM*,1.1
CN(C)CCCOCC1(C)COc2ccc(C(=O)Nc3ccccc3)cc2N1 (configuration not stated),-1.0%[87.6 µM],125.1%[87.6 µM],?,-5.8
O=C(c1ccc(OC2CCN(C(=O)C3CCCC3)CC2)nc1)N1CCOCC1,2.5%,6.8%,i,8.5
FC(F)(F)c1ccc(N2C3CCC2CN(Cc2ccc(-c4cccs4)cc2)C3)cc1,6.8%,?,28.2µM*,-4.6
CN(C)c1cccc(C(=O)N2CCN(c3cc(-c4ccc(Cl)cc4)[nH]n3)CC2)c1,-22.5%,3.2%,31.6µM*,6.6
Cc1nccn1-c1ccc(NC(=O)C2CCCN(c3ncccc3C#N)C2)cc1 (configuration not stated),-29.9%,1.4%,28.2µM*,-7.9
O=C1[C@@H]2C[C@@H](CN2Cc2ccnc3ccccc23)Oc2ccccc2N1CC1CC1,-5.0%[87.6 µM],-16.3%[87.6 µM],35.5µM*,-7.5
COCCCn1c(C)cc(C(=O)N2CC(COC)C3(CCNCC3)C2)c1C (configuration not stated),-9.4%,-2.2%,31.6µM*,13.4
O=c1c2nc(-c3ccccc3F)ccc2ncn1Cc1ccccn1,-1.2%[87.6 µM],4.4%[87.6 µM],?,-4.5
CS(=O)(=O)N(Cc1cccnc1)C1CN(C(=O)c2ccc3cc[nH]c3c2)C1,2.5%,-5.8%,31.6µM*,3.2
NC(=O)[C@@H]1CN(Cc2ccco2)C[C@H]1COc1ccccc1,-0.3%,-5.8%,i,0.0
O=C1c2cc(N3CCOCC3)nc(-c3ccc(CO)cc3)c2CN1Cc1ccccc1,5.2%[87.6 µM],-6.7%[87.6 µM],i,24.5
CCC(=O)NCc1nnc2c(-c3nc(C(C)C)no3)cccn12,3.8%,7.5%,?,4.3
Cc1noc(C)c1-c1cc2c(cc(C)n2CCN(C)C)c(-c2ccccc2)n1,-16.1%[87.6 µM],-0.4%[87.6 µM],31.6µM*,-3.3
O=Cc1cccc(-c2ccc(C(=O)O)o2)c1,3.7%[87.6 µM],26.5%[87.6 µM],126µM*,-20.3
O=C(Oc1cccc2cccnc12)c1ccccc1,31.3%[23.9 µM],-3.4%[25.6 µM],.,31.7
CN(C)CCN(Cc1ccc(-c2ccc(CNCCc3ccccc3)cc2)cc1)C(=O)CCC1CCCC1,18.9µM*,.,.,2.6
Cc1cccc(-c2noc(-c3nnn4c3COC(c3ccc(F)cc3)C4)n2)c1 (configuration not stated),?,138.3%,i,-9.8
c1ccc(Nc2cnc3ccc(N4CCOCC4)nn23)cc1,12.2%[87.6 µM],-9.5%[87.6 µM],i,11.7
COCCn1c2c([n+](Cc3cnccn3)c1C)C(=O)c1ccccc1C2=O,0.0764µM*,0.0961µM*,.,.

# Screening data (PubChem BioAssay)
